MCF10A rereplic – induces DNA re-replication in MCF 10a normal breast cells; 350,000 compounds, 2.9% hits; MCF 10A DNA re-replication, Hoechst nuclear intensity, 48 h; Potency, µM (titrated, usually from 46.1 µM), usual class: activators; further: nearly all actives have a fitted effect of over 50% in size
PINK1 modulator – changes PINK1 expression; PINK1 immunofluorescence, high-content cytometry, 24 h; AID 624263; Potency, µM (top dose mostly 76.6 µM), hits mostly activators; 410,000 compounds, 0.2% hits; active means well fitted activation curve with a large enough effect; inconclusive means small, poorly fitted or top-dose-only effect; cell line not stated here; further: nearly all actives have a fitted effect of over 65% in size
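Readout is PINK1 immunofluorescence, quantified alongside mitochondrial, cell and nuclear markers by laser-scanning microplate cytometry. Cells from a stable line were exposed to compound titrations (5 concentrations) for 24 hours, with CCCP controls.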
KB-3-1 tox – KB-3-1 parental cell cytotoxicity. KB-3-1 viability, CellTiter-Glo ATP luminescence, 72 h. 400,000 compounds, 1.4% hits. Potency, µM (top dose mostly 46.1 µM), actives largely listed as cytotoxic; further: nearly all actives have a fitted effect of over 60% in size
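Multi-concentration cytotoxicity screen in KB-3-1 cells grown in DMEM lacking phenol red with 10% FBS. After 72 h at 37 °C with compound, ATP-dependent luminescence was recorded.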
KB-V1 cytotox – KB-V1 MDR subline cytotoxicity. KB-V1 MDR cells viability, CellTiter-Glo, 72 h. Potency, µM (series often up to 46.1 µM), hits mostly cytotoxic. 400,000 compounds, 3.4% hits; further: nearly all actives have a fitted effect of over 60% in size
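Drug-selected KB-V1 cells, grown in DMEM lacking phenol red with 10% FBS, receive compound titrations; after three days at 37 degrees C, surviving cell ATP is quantified by CellTiter-Glo luminescence and responses normalized and curve-fitted.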
SW480 rereplic – induces DNA re-replication in SW480 colon adenocarcinoma cells | Potency, µM (highest dose often 46.1 µM), most hits filed as activators | 340,000 compounds, 1.8% hits | SW480 DNA re-replication, Hoechst DNA content imaging, 48 h; further: nearly all actives have a fitted effect of over 55% in size
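Image-based DNA-content assay: after two days of treatment, nuclei were labelled with the DNA dye Hoechst and imaged, and hits were compounds raising the count of nuclei showing high fluorescence intensity.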
Hits are given with their value; - = inactive; ? = inconclusive; . = not tested or not shown; ! = a repeat was not active. In the library only some 6.7% were active in any assay of this set; here they are far more common. Unless noted, the call rests on the fitted dose curve; in most records, active means well fitted curve in the direction sought with a large enough effect; inconclusive means small, poorly fitted or top-dose-only effect, or another doubt; inactive means no such curve, though single readings can be large; an effect the other way counts as inactive or inconclusive.

SMILES	MCF10A rereplic	PINK1 modulator	KB-3-1 tox	KB-V1 cytotox	SW480 rereplic
CCNC(=S)NN(c1ccccc1)c1ccccc1	-	-	-	-	-
CC(CNC(=O)CCS(=O)(=O)c1ccc2c(c1)NC(=O)CO2)c1ccccc1 (configuration not stated)	-	-	-	-	-
COc1ccc(-c2cn(Cc3ccc(C(=O)c4ccccc4)cc3)nn2)cc1	2.6µM	-	4.1µM!	2.6µM!	?
CCN(CC)C(=O)c1[nH]cnc1C(=O)Nc1ccc(C)cc1	-	-	-	-	-
Cc1cc(NC(=O)CSc2nc3c(C)ccc(C)c3cc2C#N)no1	-	-	-	-	-
CN(C)c1cc[n+](CC(=O)Nc2ccc(OC(F)F)cc2)cc1	-	-	4.11µM	-	-
COc1cccc(NC(=O)c2cc([N+](=O)[O-])ccc2NCc2cccnc2)c1	-	-	-	3.7µM	-
COc1ccc(C2CC(=O)c3cc(-c4nc(-c5ccc(C)cc5)cs4)c(=O)[nH]c3C2)cc1 (configuration not stated)	.	-	-	-	.
COc1cccc(-c2ccccc2C2=CC(=O)CC(C)(C)C2=O)c1	.	-	-	-	.
CC(C)(C)c1cc(C(=O)NNc2ccc(OC(F)(F)F)cc2)n(Cc2ccccc2)n1	18µM	-	-	?	-
Cc1ccc(N(C(C)C(=O)Nc2cc(Cl)ccc2Oc2ccccc2)S(C)(=O)=O)cc1 (configuration not stated)	-	.	-	?	8.2µM
O=C(NCc1ccc(Cl)cc1Cl)c1cccc(N2CCCS2(=O)=O)c1	.	-	-	-	.
Cc1nonc1NC(=O)CSc1nc2ccccc2o1	-	-	-	-	-
CC(C)c1ccc(/C=N/n2c(COc3ccccc3)n[nH]c2=S)cc1	21µM	-	-	?	-
COc1ccc(NC(=O)c2cccc(Oc3ccccc3)c2)cn1	?	-	8.2µM	?	?
O=C(Nc1ccc(Cl)c(S(=O)(=O)N2CCCCC2)c1)c1ccncc1	-	-	-	?	-
CCCCCCCCCCOC(=O)Cn1c(COc2ccc(OC)cc2)[n+](C)c2ccccc21	6.5µM!	-	21µM!	-	?
CCn1c(SCC(O)c2ccccc2)nnc1-c1ccccc1 (configuration not stated)	-	-	-	-	-
Cc1ncsc1CCC(=O)N1CCCC(c2nc(-c3ccncc3)ncc2-c2ccccc2)C1 (configuration not stated)	.	-	.	.	.
Nc1ccc2nc(-c3ccccc3)c(-c3ccccc3)nc2c1	20.6µM	-	-	-	23.1µM
N=c1c(C(=O)NCCN2CCOCC2)cc2c(=O)n3ccccc3nc2n1CCc1ccccc1	?	-	-	-	10.3µM
CCCn1c(C2CCCN2c2nc(-c3ccc(C)cc3)cs2)nc2ccccc21 (configuration not stated)	?	-	18µM	?	?
Cc1ccc(OCC(=O)Nc2cc(-c3nc4cc(Cl)ccc4o3)ccc2C)c(C)c1	.	-	-	-	.
O=C1CCC2=C1C(c1ccccc1Cl)N=C(Nc1nc3ccccc3o1)N2 (configuration not stated)	.	.	-	-	.
CCC1NC(=O)c2cccnc2-n2c1nc1ccc(F)cc1c2=O (configuration not stated)	.	-	-	-	.
SMILES	MCF10A rereplic	PINK1 modulator	KB-3-1 tox	KB-V1 cytotox	SW480 rereplic
CCOc1ccc(-c2cc(C(=O)Nc3ccc(C)c(NS(C)(=O)=O)c3)[nH]n2)c(C)c1	.	-	-	?	.
CCOc1ccccc1NC(=O)c1nc(S(=O)(=O)Cc2cccc(C)c2)ncc1Cl	?	-	5.17µM!	?	3.26µM
Cc1cc(NC(=O)NC(=O)c2ccccc2NC(=O)CN(C)C)ccc1Oc1ncc(Br)cn1	14.6µM	-	2.91µM	2.06µM	6.51µM
COc1ccc([N+](=O)[O-])c(S(=O)(=O)c2ccc(Cl)cc2)n1	3.7µM	-	?	-	2.9µM
COc1ccc(N=C2NC(=O)/C(=C/c3ccc(O)c(OC)c3)S2)cc1	?	-	?	?	23.1µM
CN(C)Cc1ccc(-c2nc3cccc4c3n2CCNC4=O)cc1	?	-	18.4µM	-	?
COc1ccc(C(=O)/C=C2/C(=O)Nc3ccccc32)cc1OC	8.2µM	-	-	-	?
CC/C(=N\NC(=O)c1c(-c2ccccc2)noc1C)c1ccc(C)o1	-	-	-	13µM	-
CCNS(=O)(=O)c1ccc(C(=O)OCc2cc(=O)oc3cc(OC)ccc23)cc1	14.6µM	-	-	-	?
O=C(C1CC(=O)N(C2CCCC2)C1)N1CCC(Cc2ccccc2)CC1 (configuration not stated)	-	.	-	13µM	-
Cc1cc(O)c(C(c2ccc(Cl)cc2)N2CCN(c3ccccc3)CC2)c(=O)n1Cc1ccco1 (configuration not stated)	.	-	-	-	.
CCCCCc1c(-c2ccccc2F)ncn1CCc1ccccc1OC	.	-	?	18µM	.
CCOC1=C2CN(S(=O)(=O)c3ccc(C)cc3)[C@H](c3cccc(Cl)c3)C[C@@H]2N(S(=O)(=O)c2ccccc2[N+](=O)[O-])[C@H](c2ccccc2)C1	.	-	-	-	.
Cc1ccc2nc(SCC(=O)N3CCCC3)nc(=O)n2c1	-	-	-	?	-
Cc1c(C(=O)N2CCN(CCc3ccccc3)CC2)oc2ccccc12	?	-	-	13µM	-
C/C(=N/NC(=O)c1cccs1)c1ccc(NC(=O)COc2ccc(Cl)cc2)cc1	5.2µM	-	?	-	?
O=C(Nc1ccc(Cn2ccnc2)cc1)c1cccc(C(F)(F)F)c1	?	-	-	-	-
Cc1ccccc1OCc1nnc(SCc2cc(=O)[nH]c3ccccc23)n1-c1ccccc1	?	-	?	16µM	?
Cc1ccc(C)c(NC(=O)COC(=O)CNC(=O)c2ccccc2Cl)c1	-	-	-	-	-
COc1ccc(NC(=O)c2cc(-c3ccccc3OC)on2)cc1	?	-	3.98µM	1µM	3.55µM
CC1(C)Cc2c(sc(/N=C/N3CCCC3)c2C#N)C(C)(C)N1	-	-	-	?	-
COC(=O)c1ccc(C(=O)N2CCc3c(C(=O)NC(C)c4ccco4)c(OC)cc(=O)n3CC2)cc1 (configuration not stated)	.	-	.	.	.
Cc1cc2c(c3oc(=O)c4ccccc4c13)CN(Cc1ccc(F)cc1)CO2	.	-	-	-	.
COc1cccc(-c2nc3nc(C)cc(C)n3c2NCc2ccccc2)c1	.	-	-	-	.

Screening results (PubChem)
